LmPK inhibitor – qHTS Assay for Inhibitors of Leishmania Mexicana Pyruvate Kinase (LmPK); Q27686; purified LmPK, Kinase-Glo ATP luminescence, 1 h; Potency, µM (titrated, usually from 57.5 µM), without a hit: at the top dose activity change, negative = inhibition, hits mostly inhibitors; 0.37% of 290,000 active; AID 1721, 2009; further: potency means the concentration at half of the fitted maximal effect; on the % scale 0 is the no-effect control and ±100 the full control effect
Target sequence (Q27686 whole entry, looked up): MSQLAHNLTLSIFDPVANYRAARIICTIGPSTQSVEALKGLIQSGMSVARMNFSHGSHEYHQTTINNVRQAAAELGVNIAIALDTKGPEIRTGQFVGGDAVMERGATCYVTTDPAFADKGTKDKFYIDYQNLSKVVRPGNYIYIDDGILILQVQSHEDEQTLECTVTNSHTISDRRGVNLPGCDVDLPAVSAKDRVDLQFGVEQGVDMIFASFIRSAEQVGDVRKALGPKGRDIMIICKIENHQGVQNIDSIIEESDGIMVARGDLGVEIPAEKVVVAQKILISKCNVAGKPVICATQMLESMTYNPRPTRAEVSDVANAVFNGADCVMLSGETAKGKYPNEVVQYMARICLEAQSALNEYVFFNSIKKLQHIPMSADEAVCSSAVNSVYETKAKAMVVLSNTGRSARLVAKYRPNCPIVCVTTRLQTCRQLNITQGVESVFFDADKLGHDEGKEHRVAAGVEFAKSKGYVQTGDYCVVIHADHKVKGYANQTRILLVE
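Purified LmPK (0.1 nM) with 0.5 mM PEP and 0.1 mM ADP in imidazole buffer pH 7.2 with MgCl2/KCl, 1 h at room temperature. ATP formed was read by luciferase luminescence and normalized to no-enzyme and uninhibited controls.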
Pf growth 96h – Primary qHTS for delayed death inhibitors of the malarial parasite plastid, 96 hour incubation. 6.9% of 320,000 active. Potency, µM (top dose mostly 28.7 µM), inactives show top-dose activity change, negative = inhibition, usual class: inhibitors. P. falciparum luciferase reporter growth, 96 h. AID 504834, 2011; further: potency means the concentration at half of the fitted maximal effect; on the % scale 0 is the no-effect control and ±100 the full control effect
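Parasite growth measured via integrated firefly luciferase reporter in P. falciparum. Infected erythrocytes at 2% hematocrit, 0.05% parasitemia final were treated 96 hours at 37 C under 5% CO2, and luminescence was read.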
Cycloheximide cs – Cycloheximide Counterscreen for Small Molecule Inhibitors of Shiga Toxin; cell reporter, cycloheximide protein synthesis inhibition counterscreen; max response, %; 12% of 300,000 active; AID 2314, 2010; in the data active means max response mostly above about 13%, no sharp cut-off; inactive means mostly below about 14%; further: read at 38.3 µM for the half of the compounds with a filed dose; 0% is about no effect
Shiga toxin inh – A qHTS for Small Molecule Inhibitors of Shiga Toxin; inhibition, % at 38.7 µM; 9.2% of 290,000 active; Vero cells, Shiga toxin protein synthesis inhibition reporter; in the data active means inhibition mostly above about 28%, no sharp cut-off; inactive means mostly below about 43%; further: 0% is about no effect
Pf growth 48h – Primary qHTS for delayed death inhibitors of the malarial parasite plastid, 48 hour incubation. P. falciparum luciferase growth in erythrocytes, 48 h. Potency, µM (series often up to 28.7 µM), inactives show at the top dose activity change, negative = inhibition, usual class: inhibitors. 5.9% of 310,000 active. AID 504832, 2011; further: potency means the concentration at half of the fitted maximal effect; on the % scale 0 is the no-effect control and ±100 the full control effect
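First compound was added to culture medium, then infected red cells at 0.1% parasitemia and 2% hematocrit (final). After incubation at 37 C under 5% CO2, luciferase detection reagent was dispensed and light output recorded.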
Starred values were filed as active, the others as inactive; i = inactive; ? = inconclusive; · = no result given; + = active, no number; [ ] = another dose, or the depositor's remark. An excerpt weighted towards active compounds, which were near 22% of everything screened. Unless noted, the call rests on the fitted dose curve; in most records, active means well fitted inhibition curve with a large enough effect; inconclusive means small, poorly fitted or top-dose-only effect, or another doubt; inactive means no such curve, though single readings can be large or run the other way.

SMILES	LmPK inhibitor	Pf growth 96h	Cycloheximide cs	Shiga toxin inh	Pf growth 48h
COc1ccc(/C=C2\CCC(C3CCCC3)C2=O)c(OC)c1 (stereo not drawn)	-1.4%	10.5%	10.2	20.9	23.3%
CC(C)(C)CN1CCC(Oc2cccc(C(=O)N3CCNC(=O)C3(C)C)c2)CC1	4.3%	11.7µM*	-2.2	24.2	10.9%
COc1ccc(NC(=O)C(OC(=O)c2ccc([N+](=O)[O-])o2)c2ccccc2)cc1Cl (stereo not drawn)	0.5%	50.4%	20.3*	18.0	21.6%
COc1cccc(N2CCN(S(=O)(=O)c3ccc4c(c3)N(C(C)=O)CCO4)CC2)c1	0.1%	?	5.5	-2.1	-7.4%
COc1cc(CN2CCNC(=O)C2CC(=O)N(C)CCN2CCOCC2)cc(OC)c1 (stereo not drawn)	-7.6%	-12.3%	-0.1	-4.9	5.3%
C=CCNC(=O)c1ccc(-c2ccc([N+](=O)[O-])cc2)o1	3.2%	31.5%	19.3*	+	64.1%
NC(N)=NC(=O)c1nc(Cl)c(N2CCCCCC2)nc1N	·	9.28µM*	·	·	4.65µM*
COc1cc(/C=C2\CC/C(=C\c3ccc(OCCO)c(OC)c3)C2=O)ccc1OCCO	6.4%	-1.1%	-3.4	-13.0	?
CCc1ccc(C2NC(c3ccc(CC)cc3)C([N+](=O)[O-])C(C)(C)C2[N+](=O)[O-])cc1 (stereo not drawn)	1.8%	13.1µM*	-4.3	-11.8	?
Cc1nc(C/C(=N\Nc2ccccc2)c2ccc(O)cc2O)cs1	3.2%	43.7%	7.9	21.3	0.0%
CCc1ccc(C(=O)COC(=O)[C@@H](NC(N)=O)[C@@H](C)CC)cc1	1.7%	-6.9%	21.9*	77.1*	-16.6%[5.75 µM]
Cc1cc(N2C(=O)CCC2=O)ccc1NC(=O)c1cccs1	5.6%	-41.6%	-3.2	-17.9	·
COc1ccc(C(=O)/C=C/c2ccc(OC)c(CN3CCOCC3)c2)cc1	-3.2%	24.7%	12.1	-5.2	-0.6%
COc1ccc(C(O)(CCN2CCOCC2)c2ccccc2)cc1 (stereo not drawn)	0.2%	?	-3.0	-4.9	4.0%
Cc1ccccc1C(=O)N1CCC(C(=O)Nc2cc(C(F)(F)F)ccc2N2CCCC2)CC1	·	10.4µM*	·	·	-23.7%
CC1=NN(C(=O)COc2ccccc2C)C(O)(c2ccc(Cl)cc2)C1 (stereo not drawn)	1.5%	?	-4.1	12.8	9.7%
Cc1sc2nc(C(C)Nc3ccccc3N3CCOCC3)[nH]c(=O)c2c1C (stereo not drawn)	1.5%	6.57µM*	-3.8	17.9	9.28µM*
Cc1cc(S(=O)(=O)NCCN2CCOCC2)ccc1Cl	-0.6%	-3.1%	-7.8	-6.1	·
O=C(NC1CCCCCC1)c1cc(-c2ccccn2)nc2ccccc12	3.0%	?	0.7	-12.0	?
Cn1c2c(c(=O)n(C)c1=O)C(C(F)(F)F)(C(F)(F)F)N=C(CCC1CCCCC1)N2	6.3%	11.7µM*	-2.1	19.9	?
COc1ccccc1C(=O)COC(=O)c1ccccc1O	-1.4%	9.2%	30.9*	95.3*	12.7%
Cc1cc(NNC(=O)Nc2cccc(Cl)c2)nc2c1c(C)nn2C	1.6%	?	0.4	-12.4	-20.8%
CC(CN1CCOCC1)OC(=O)c1cccc(Cl)c1 (stereo not drawn)	-5.5%	-21.8%	11.6	-8.3	-9.3%
Nc1ccc(S(=O)(=O)Nc2nc3ccccc3o2)cc1	0.1%	7.5%	0.7	·	0.0%
CC(=O)/C=C1/SC(CC(=O)O)C(=O)N1c1ccccc1 (stereo not drawn)	-2.4%	15.5%	-1.9	11.5	9.4%
SMILES	LmPK inhibitor	Pf growth 96h	Cycloheximide cs	Shiga toxin inh	Pf growth 48h
O=C(N/N=C/C1C(c2ccccc2)C1(Cl)Cl)c1cccc(Cl)c1 (stereo not drawn)	5.4%	0.0%	39.6*	49.4*	54.4%
C[n+]1ccccc1/C=C/c1ccc([N+](=O)[O-])cc1	-9.8%	1.5%	-2.2	3.1	1.31µM*
CCOc1cccc(C(=O)Nc2ccc(N3CCCC3)cc2)c1	5.5%	0.0%	16.6*	47.5	0.0%
O=C(Nc1cccnc1)C12CC3CC(CC(C3)C1)C2	1.1%	23.0%	-0.9	23.4	-24.6%
Nc1ncc2c(n1)-c1ccccc1CC2	7.4%	39.1%	13.0	33.0	3.7µM*
COC(=O)c1ccccc1NC(=S)N(Cc1ccc2c(c1)OCO2)Cc1cc2ccc(C)cc2[nH]c1=O	-1.7%	?	-0.4	-24.5	9.28µM*
O=C(COC(=O)C1CC2C=CC1C2)Nc1cccc(S(=O)(=O)N2CCCCCC2)c1 (stereo not drawn)	-0.3%	3.8%	-2.5	15.2	-30.5%
Cc1ccc(-n2nnc(-c3cccnc3Cl)n2)cc1	-5.3%	179.3%	47.2*	87.2*	143.1%
COc1ccc(-c2cn[nH]c2-c2ccc(OCC(=O)NN)cc2O)cc1	-5.2%	?	8.3	-18.9	?
CCN(CC)S(=O)(=O)c1cc(C(=O)O)ccc1Cl	-10.8%	·	0.8	22.7	11.9%
Fc1ccc(C(CCNCc2ccccn2)c2ccc(Cl)cc2)cc1 (stereo not drawn)	-4.4%	?	-4.8	-7.1	8.9%[0.00184 µM]
CCN(CC)CCCN(Cc1cc2ccc(C)c(C)c2[nH]c1=O)C(=O)NC1CCCCC1	-3.1%	9.28µM*	-1.4	-15.3	?
CCn1c(Sc2ccc([N+](=O)[O-])cn2)nnc1-c1ccco1	-0.1%	-18.4%	8.1	15.0	?
O=C(NCC(=O)N1CCc2ccccc2C1)c1ccccc1Cl	-0.3%	76.3%	22.0*	70.9*	14.8%[0.00184 µM]
O=C(NCC(F)(F)F)Nc1cccnc1	-5.3%	14.7µM*	-0.8	-2.5	-19.1%
O=C(NCCCn1ccnc1)c1csc2ccccc12	-4.6%	10.4µM*	-2.2	-2.2	-14.4%
COC(=O)c1ccc2c(=O)n(CCCCCC(=O)NCCNC(C)=O)c(=O)[nH]c2c1	-4.9%	-12.7%	-1.5	-4.0	-15.3%
Cc1ccc(C)c(SCC(=O)c2ccc[nH]2)c1	5.3%	21.1%	41.9*	56.5*	21.5%
COc1ccc(-c2nnc(SC(C)C(=O)Nc3ccc4c(c3)OCCO4)o2)cc1 (stereo not drawn)	-2.8%	11.7µM*	35.0*	+	62.8%
Cc1ccccc1CS(=O)(=O)c1ncc(Cl)c(C(=O)Nc2ccc(F)cc2)n1	10.7%	1.1%	28.9*	32.2	5.9%
O=C(CN1CCN(c2ncccn2)CC1)N(Cc1ccccc1)c1ccc(F)cc1	-8.8%	11.7µM*	-7.4	-32.0	-18.6%
Cc1cccc(NC(=O)C2CCN(C(=O)NCc3ccccc3)CC2)c1C	-0.8%	?	-5.4	-8.2	2.3%
Nc1ccc(NC(=O)c2ccc(C(=O)Nc3ccc(N)cc3)cc2)cc1	0.9%	37.4%	-4.0	-5.5	6.4%
Cc1nc2ccc(NS(=O)(=O)c3ccc4c(c3)OCCO4)cc2s1	-1.0%	·	6.3	-20.8	-17.1%
COc1ccc(S(=O)(=O)N2CCN(CC(=O)NCCc3cccs3)CC2)cc1	·	?	·	·	1.4%
COc1ccc(NC(=O)Cn2nnc(C(=O)NCc3ccc4c(c3)OCO4)c2N)c(OC)c1	0.6%	-19.9%	-1.5	-7.9	24.9%
Cc1nn(C)c(C)c1CNC(=O)Nc1ccc2c(c1)OCO2	-0.1%	-1.1%	36.8*	65.3*	108.8%
